Measured values as given in PubChem BioAssay AID651658 (Broad Institute, 2012).
Among all 340,000 compounds or so, about 5,100 (1.5%) were called active. What follows is part of a selection rich in actives, with near analogues and random picks from the rest. A number with no mark means an inactive call.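 Rule for the calls: active = mean Tm shift, scaled 0 neutral to 100 positive control, at about 1.3% or above, every replicate too (limit read from the data); inconclusive = no clear call, values can overlap the other calls; inactive = the rest.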

The compounds below were run against Fibroblast growth factor 22 (Homo sapiens) (UniProt Q9HCT0) (assay: binders of human FGF22 protein, primary screen, FGF22 synaptogenesis inhibitor project, biophysical, thermal shift, single point (AID 651658)). Details: recombinant FGF22 thermal shift, SYPRO orange fluorescence; at 9.99 µM; hits give high values; percent of sucrose octasulfate shift, DMSO zero.
Fibroblast growth factor 22 (Homo sapiens), sequence (Q9HCT0 whole entry, looked up): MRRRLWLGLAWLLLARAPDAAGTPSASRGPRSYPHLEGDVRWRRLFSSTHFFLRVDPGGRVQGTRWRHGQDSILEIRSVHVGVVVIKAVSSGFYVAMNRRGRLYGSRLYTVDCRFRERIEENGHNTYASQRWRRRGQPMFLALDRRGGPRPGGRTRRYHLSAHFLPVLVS
CCC(=O)N(C)C[C@@H]1Oc2ncc(C#CCc3ccccc3)cc2C(=O)N([C@H](C)CO)C[C@H]1C gave an activity (Tm shift, normalised) of -0.313%. Work on O=C1c2ccccc2C(=O)N1CCCCCCN1C(=O)c2ccccc2C1=O yielded an activity (Tm shift, normalised) of -0.045%. CC(C)NC(=O)N1[C@@H]2c3ccc(-c4ccc(F)cc4)c(=O)n3C[C@@H]2[C@@H](CO)[C@@H]1C(=O)N1CCOCC1 was tested, and the activity (Tm shift, normalised) was -0.32%. With O=C(N[C@H]1C=C[C@@H](CC(=O)N2CCCCC2)O[C@@H]1CO)c1ccc2c(c1)OCO2 the activity (Tm shift, normalised) was -0.043%. In the case of COc1ccc(CNC(=O)C2CCN(S(C)(=O)=O)CC2)cc1, the activity (Tm shift, normalised) is reported as 43.4% (active). CCCC#Cc1cnc2c(c1)C(=O)N([C@H](C)CO)C[C@H](C)[C@H](CN(C)C(=O)c1cnccn1)O2 gave an activity (Tm shift, normalised) of -0.197%. For C[C@@H]1CCCCO[C@@H](CN(C)Cc2ccccc2)[C@H](C)CN([C@H](C)CO)C(=O)c2cc(NC(=O)Nc3cccc4ccccc34)ccc2O1, the activity (Tm shift, normalised) was -0.579%. With COc1cccc(NC(=O)N2C[C@@H](O)COC[C@@H]3O[C@@H](CC(=O)NC4CCC4)CC[C@H]32)c1 the activity (Tm shift, normalised) was -0.083%. COc1ccc(Cn2c(-c3ccc(Cl)cc3)c[n+]3ccccc23)cc1 was tested, and the activity (Tm shift, normalised) was 44% (active). In the case of Cc1c(CCO)sc[n+]1CC(=O)OC12CC3CC(CC(C3)C1)C2, the activity (Tm shift, normalised) is reported as 1.45% (active). N#C[C@@H]1[C@@H](c2ccc(-c3cccnc3)cc2)[C@H](CO)N1C(=O)Nc1ccc(F)cc1 showed an activity (Tm shift, normalised) of 0.238%. CO[C@@H]1CN(C)C(=O)c2cc(NC(=O)Nc3cccc(F)c3)ccc2OC[C@H](C)N(C)C[C@@H]1C showed an activity (Tm shift, normalised) of -0.31%. In the case of COc1cccc(NCCC(=O)c2cccc([N+](=O)[O-])c2)c1, the activity (Tm shift, normalised) is reported as 43.4% (active). With C[C@]12CCC(=O)C=C1C=CC1C2CC[C@@]2(C)C1CC[C@@]21CCC(=O)O1 (some centres not stated) the activity (Tm shift, normalised) was 43.7% (active). Work on CCCC(=O)Nc1ccc2c(c1)OC[C@H](C)N(CCC)C[C@@H](C)[C@@H](OC)CN(C)C2=O yielded an activity (Tm shift, normalised) of 0.113%. Cc1cc([N+](=O)[O-])ccc1NS(=O)(=O)c1ccccc1 gave an activity (Tm shift, normalised) of 1.12%. For CCN1CCN(C(=O)CCN2C(=O)c3ccccc3C2=O)CC1, the activity (Tm shift, normalised) was 44.1% (active). For OCC1(Cc2ccccc2)CCN(Cc2cc3ccccc3o2)CC1, the activity (Tm shift, normalised) was 42.4%. O=C(C[C@H]1CC[C@@H](NC(=O)Nc2ccc(F)cc2)[C@@H](CO)O1)NCCN1CCCC1 was tested, and the activity (Tm shift, normalised) was -0.13%. CCC(=O)N1[C@@H](CO)[C@@H]2c3ccccc3N(C(=O)c3cnccn3)C[C@@H]21 showed an activity (Tm shift, normalised) of -0.28%. With Cc1ccc(S(=O)(=O)N(C)C[C@@H]2Oc3c(NC(=O)NC(C)C)cccc3C(=O)N([C@H](C)CO)C[C@H]2C)cc1 the activity (Tm shift, normalised) was 0.01%. Cc1cc(NS(=O)(=O)c2ccc(NC(=O)c3cccc(OC(F)F)c3)cc2)nc(C)n1 showed an activity (Tm shift, normalised) of 0.163%. COc1cc(OC)cc(-c2nc3ccccc3c(=O)n2NC(=O)c2cccnc2Cl)c1 gave an activity (Tm shift, normalised) of 0.323%. In the case of Cn1cnc(CCNC(=O)C[C@H]2CC[C@@H]3[C@H](COC[C@H](O)CN3C(=O)C3CC3)O2)c1, the activity (Tm shift, normalised) is reported as -0.297%. O=S(=O)(N[C@@H]1CC[C@H](CCn2cc(C3(O)CCCC3)nn2)O[C@@H]1CO)c1ccc(Cl)cc1 was tested, and the activity (Tm shift, normalised) was -0.216%. Work on Clc1ccc(C[n+]2cc(-c3ccccc3)n3c2CCC3)cc1 yielded an activity (Tm shift, normalised) of -0.249%. Work on CCS(=O)(=O)NCC[C@H]1CC[C@@H](NC(=O)Nc2cc(Cl)cc(Cl)c2)[C@@H](CO)O1 yielded an activity (Tm shift, normalised) of 0.003%. For COc1ccc(-c2cc(C(=O)NC(Cc3c[nH]c4ccccc34)C(=O)O)c(C)o2)cc1OC (configuration not stated), the activity (Tm shift, normalised) was 1.25%. COc1ccc(OCCCn2cccc2/C=C2/C(=N)N3OC(C)=CC3=NC2=O)cc1 was tested, and the activity (Tm shift, normalised) was 43.6% (active). Cc1ccccc1NC(=S)NNC(=O)c1cccc(Br)c1 was tested, and the activity (Tm shift, normalised) was 43.6% (active). In the case of O=C(C[C@H]1CC[C@H](NC(=O)C2CCC2)[C@@H](CO)O1)NCCCN1CCOCC1, the activity (Tm shift, normalised) is reported as 0.216%. Work on COc1ccc(NC(=O)Nc2ccc3c(c2)C(=O)N([C@H](C)CO)C[C@H](C)[C@@H](CN(C)Cc2ccc(C(=O)O)cc2)OCCCC[C@H](C)O3)cc1 yielded an activity (Tm shift, normalised) of -0.009%. For CCC(=O)N1C[C@@H](C)[C@H](OC)CN(C)C(=O)c2ccc(NC(=O)NC(C)C)cc2OC[C@H]1C, the activity (Tm shift, normalised) was -0.086%. Compound COc1cccc(S(=O)(=O)N2C[C@@H](O)COC[C@H]3O[C@@H](CC(=O)N4CCOCC4)CC[C@@H]32)c1 has an activity (Tm shift, normalised) of -0.291%. With C[C@H]1CN([C@@H](C)CO)C(=O)Cc2cc(NC(=O)Cn3cnnn3)ccc2O[C@H]1CN(C)Cc1ccc(C(=O)O)cc1 the activity (Tm shift, normalised) was -0.049%. Cc1cc(N)n(-c2ccc(S(=O)(=O)N3CCCC3)cc2[N+](=O)[O-])n1 gave an activity (Tm shift, normalised) of -0.196%. O=C(NCCc1ccccc1)c1c[nH]c2ccc(F)cc2c1=O was tested, and the activity (Tm shift, normalised) was 0.52%. In the case of COc1ccc2c3c(n(C)c2c1)[C@H](CO)N(C(C)=O)CC31CCN(Cc2cccnc2)CC1, the activity (Tm shift, normalised) is reported as -0.052%. Compound CC(C)NC(=O)N[C@H]1CC[C@H](CC(=O)N2CCCCC2)O[C@@H]1CO has an activity (Tm shift, normalised) of 0.022%. For CCCNC(=O)N1C[C@@H](O)COC[C@H]2O[C@H](CC(=O)NCCCN3CCOCC3)CC[C@@H]21, the activity (Tm shift, normalised) was -0.348%. For Cc1ccc(S(=O)(=O)NCC[C@H]2CC[C@H](NC(=O)c3ccccn3)[C@@H](CO)O2)cc1, the activity (Tm shift, normalised) was -0.462%. With COc1ccc(C2NC(=O)N(C)C(C)=C2[N+](=O)[O-])cc1 (configuration not stated) the activity (Tm shift, normalised) was 0.013%. COc1ccc(-n2nnnc2SCC(=O)c2ccc(OC)c(OC)c2)cc1 showed an activity (Tm shift, normalised) of -0.381%. O=C(CSc1nn(-c2ccc(F)cc2)c(=S)s1)NC1CCS(=O)(=O)C1 (configuration not stated) showed an activity (Tm shift, normalised) of 0.458%. Work on C[C@H]1CN([C@@H](C)CO)S(=O)(=O)c2ccc(C#Cc3ccncc3)cc2O[C@@H]1CN(C)C(=O)Nc1ccc2c(c1)OCO2 yielded an activity (Tm shift, normalised) of 0.074%. CC(C)(C)S(=O)N1Cc2cc(C(=O)O)nc(-c3cccc(-c4cc5ccccc5o4)c3)c2[C@@H]1CCO (some centres not stated) gave an activity (Tm shift, normalised) of 0.231%. CCc1cccc(NC(=O)O[C@H]2[C@H](OC(=O)Nc3ccccc3-c3ccccc3)[C@H](OC(=O)Nc3ccccc3-c3ccccc3)[C@@H](OC)O[C@@H]2CO)c1 showed an activity (Tm shift, normalised) of -0.082%.
